# Assay results published in PubChem BioAssay (NCI).
# This is part of a sample that, as a whole, favours compounds with a hit. Of some 83,000 tested, about 20% had one in any assay.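 Method: cells in 96-well plates; compound added at one concentration; 48 h incubation; percent growth measured; values under 10 scored active.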 A number with no mark means an inactive call. Active and inactive are the calls of the source.
# Test system: MALME-3M melanoma
# Test: NCI-60 one-dose screen, 48 h (100 = growth as untreated, 0 = no growth, -100 = all killed)
# Settings: 10 µM unless noted
row,SMILES,growth
1,CC1(C)NCCC[C@]2(C)[C@H]3CC=C4[C@@H]5C[C@](C)(COC(=O)c6ccccc6C(=O)O)CC[C@]5(C)CC[C@@]4(C)[C@]3(C)CC[C@@H]12,66.3%
2,CCCCCCCCCCCCCCCCC(=O)O.CCCCCCCCCCCCCCCCCC(=O)O.CCCCCCCCCCCCCCCCCC(=O)O.CCCCCCCCCCCCCCCCCC(=O)O.CCCCCCCCCCCCCCCCCC(=O)O.CO[CH-]OC12COC1CC(O)C1(C)C(O)C(OC(C)O)C3=C(C)C(OC(=O)C(O)C([NH-])c4ccccc4)CC(O)(C(OC(=O)c4ccccc4)C21)C3(C)C.[Cu+].[Zn].[Zn].[Zn].[Zn].[Zn] (configuration not stated),69.5%
3,Cc1c(CN(C)C)cc(C(C)C)cc1C(C)C,124%
4,COC1=C(OC)C(=O)c2ccccc2C1=O,126%
5,COc1ccc(C(=O)CN2C(=O)NC(c3ccccc3)(c3ccccc3)C2=O)cc1,108%
6,CCS(=O)(=O)OCCO[C@H]1Cc2cc3ccc(=O)oc3cc2OC1(C)C,105%
7,CC(C)OC(=O)[C@H](C)N[P@@](=O)(OC[C@@]1(C)O[C@@H](n2cc(F)c(N)nc2=O)C[C@@H]1O[P@](=O)(N[C@@H](C)C(=O)OC(C)C)Oc1ccccc1)Oc1ccccc1,91.1%
8,C=C1CCC2C3(C)COC(c4ccccc4)OC3CCC2(C)C1C/C=C1/C(=O)OCC1O (configuration not stated),99.8%
9,COc1cc(-c2nc(/C=C3/C(=O)Nc4ccccc43)c3ccccn23)cc(OC)c1OC,74.4%
10,CC1(c2ccc(Br)cc2)NC(=O)NC1=O (configuration not stated),113%
11,O=C1C(Cl)=C(SC2=NCCN2)C(=O)c2ccccc21,-50.3% (active)
12,Cc1ccc(C(=O)NN)cc1,117%
13,C=CCN(C)C,111%
14,Cc1c(C(N)=O)sc2c1c(=O)n(Cc1ccccc1)c1nnc(S(C)(=O)=O)n21,92.4%
15,CCCCCC(=C/c1ccccc1)/C=N/N=C(N)N,37%
16,CC1(C)Oc2cc3oc(=O)ccc3cc2C[C@@H]1OCCOS(=O)(=O)c1ccc(C#N)cc1,93.6%
17,CC1=C[C@@H]2c3c(c(O)c(O)c4oc5cc(O)cc(O)c5c(=O)c34)[C@@H](c3cc(O)c(O)c4oc5cc(O)cc(O)c5c(=O)c34)[C@@H]2C(C)(C)C1,-10.3% (active)
18,C=C(C)[C@@H]1CC[C@]2(COC(=O)c3ccccc3C(=O)O)CC[C@]3(C)[C@H](CC[C@@H]4[C@@]5(C)CCCNC(C)(C)[C@@H]5CC[C@]43C)[C@@H]12,68.2%
19,COC(=O)/C=C/c1cc(O)c2oc(-c3ccc(O)c(O)c3)c(C(=O)OC)c2c1,57.4%
20,COC(=O)Nc1nc2ccc(C(=O)c3ccccc3N(C)C3COC3)cc2[nH]1,58.8%
21,CC([C@H]1CC=C2C3CCC4=C[C@@H](N(C)C)CC[C@]4(C)C3CC[C@@]21C)N(C)C (some centres not stated),83.9%
22,O=C1c2ccccc2CCc2ccccc21,98%
